Experimental findings from PubChem BioAssay are described below.

Chain of Alpha-bungarotoxin (Bungarus multicinctus) (P60615 whole entry, looked up): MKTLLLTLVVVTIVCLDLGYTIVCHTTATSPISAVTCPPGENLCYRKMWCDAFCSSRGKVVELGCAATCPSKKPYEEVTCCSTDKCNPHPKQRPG

The experiment has as its target Alpha-bungarotoxin (Bungarus multicinctus) (UniProt P60615). Put plainly: alpha-bungarotoxin binders on microarray, profiling panel, artefact control for SMM control protein annotation, biochemical, small-molecule microarray, Alexa647 label, 635/667 nm fluorescence (AID 1117). The conditions noted are these: alpha-BTX-A647 binding fluorescence, higher = more signal.
As to `CS(=O)(=O)CCOC(=O)C1=CC(CCCO)=CC(c2ccc(CN3CCCC3)cc2)N(Cc2sc3ccccc3c2Cl)C=C1C(=O)OCCS(C)(=O)=O` (stereo not given), the composite z-score came to 2.86.
Molecule `CCOc1cc(C(O)C2C=CC3C(=O)NC(=O)C3N2Nc2ccc(Cl)cc2Cl)ccc1O` (stereo not given) showed a composite z-score of -0.0945.
With `Cc1cc(C)c(C(O)C2C=CC3C(=O)N(c4ccccc4)C(=O)C3N2Nc2ccccc2F)c(C)c1` (stereo not given), the composite z-score was found to be 0.505.
Next, `CCOC(=O)C[C@H]1[C@H](OC(=O)Cc2ccc3c(c2)OCO3)[C@@H](NC(=O)c2ccc3ccccc3n2)c2cc(OCCCO)ccc2N1C(=O)c1ccccc1`: 0.611; `NCCCCCNC(=O)[C@@H]1C[C@@H]2C(=O)N[C@@H](CCCCN)C(=O)N2[C@@H]1c1ccc(O)cc1`: 1.2; `O=C(C1N=C(c2ccc(OCCCO)cc2)N(c2ccccc2)O1)N1CCCCC1` (stereo not given): 1.85.
With `C=CCC(OC(C)=O)[C@@H]1[C@@H](N(Cc2ccc(-c3ccccc3)cc2)C(=O)c2ccc(-c3ccccc3)cc2)c2cc(OCCCO)ccc2N1C(=O)c1ccc2ccccc2c1` (stereo not given in full) the figure was -0.116; with `CCCC[C@@H](O)C1=C(COC)C[C@H]2C(=O)N(Cc3ccccc3)C(=O)[C@H]2[C@H]1CO`, 0.516.
With `COc1ccc(CCNC(=O)[C@@]2(Sc3ccc(C)cc3)CC(=O)N(Cc3ccccc3C(F)(F)F)[C@@H]2c2ccc(CO)cc2I)cc1` the figure was 1.73; with `CCC#CCN(Cc1ccccc1Br)[C@H](/C=C/C1CC1)[C@@H](O)Cc1ccccc1`, -0.229.
In the case of `NCCCCCNC(=O)[C@H]1C[C@H]2C(=O)N3CCC[C@H]3C(=O)N2[C@H]1c1cccc(OCCO)c1`, the composite z-score amounted to 1.24.
Regarding `CC(C)[Si](C#CCCCC#N)(O[C@H](c1ccccc1)c1cn(Cc2ccccc2)nn1)C(C)C`, the composite z-score was -0.199.
With `CC(C)N1CC=CC23O[C@@H]4C=CCCOC(=O)C4[C@H]2C(=O)N(CCCO)[C@@H]3C1=O` (stereo not given in full), the composite z-score was -0.659.
With `[N-]=[N+]=Nc1ccccc1C[C@]1(C(=O)NCC(O)CO)COC(c2ccc(OCCCO)cc2)=N1` (stereo not given in full) the figure was -0.633; with `COCC(=C=CC[C@H](O)c1ccc(CO)o1)CCO`, 0.818; with `CC(C)C(CO)N1C(=O)[C@@H]2[C@H]3C(=O)OCC=C[C@H]3OC23C=CCN(c2ccc(Cl)cc2)C(=O)[C@@H]13` (stereo not given in full), -1.17.
In the case of `COc1ccc([Si](C)(C)[C@H]2[C@H](CC(=O)N3Cc4ccccc4C[C@H]3CO)O[C@@]3(C(=O)N(Cc4ccc(N5CCOC5=O)cc4)c4ccccc43)[C@@H]2C)cc1`, the composite z-score turned out to be 1.22.
Molecule `CCCC[C@@H](O)C1=C(COc2ccccc2)C[C@H]2C(=O)N(Cc3ccccc3)C(=O)[C@H]2[C@H]1CO` showed a composite z-score of 1.29.
Take `C[C@@H]1NC(=O)[C@@H](Cc2ccccc2)NC(=O)[C@@]23C(=O)N[C@@H](Cc4ccccc4)C2[C@H](C)[C@@]2(C)O[C@H]2C3/C=C/C/C=C\CNC1=O` (stereo not given in full): the composite z-score is -0.537.
Molecule `[N-]=[N+]=Nc1ccccc1C[C@]1(C(=O)NCCN2CCOCC2)COC(c2ccc(OCCCO)cc2)=N1` gave a composite z-score of 0.536.
With `CC(C)C(CO)N1C(=O)[C@@H]2C3C(=O)OCCC/C=C\[C@H]3OC23C=CCN(c2ccc4ccccc4c2)C(=O)[C@@H]13` (stereo not given in full), the composite z-score is -0.287.
Next, `C=C(/C(=C/C[C@H](OC(=O)c1ccncc1)c1ccc(CO)o1)c1cnc2ccccc2c1)C(C)C`: 0.999.
For `C=CCOC(=O)[C@@H]1[C@H]2C(=O)O[C@H](c3ccccc3)[C@H](c3ccccc3)N2[C@H](c2ccc(OCCOC(=O)[C@@H]3C[C@@H]4C(=O)N[C@@H](CCCC[N+](C)(C)C)C(=O)N4[C@@H]3c3ccc(O)cc3)cc2)[C@@]12C(=O)Nc1ccc(I)cc12`, the composite z-score is 0.923.
For the molecule `CCCCC(O)C1C=CC2C(=O)N(C)C(=O)C2N1N(c1ccccc1)c1ccccc1` (stereo not given), the composite z-score is 1.8.
`CCCC=C(CCC)[C@@H](NC(=O)c1cccs1)c1ccc(C(=O)OC)cc1` yielded a composite z-score of 0.159.
Turning to `Cc1ccccc1C(O)C1C=CC2C(=O)NC(=O)C2N1Nc1ccccn1` (stereo not given), the composite z-score is 0.173.
As for `C=CCNC(=O)[C@@H]1[C@H]2C(=O)O[C@H](c3ccccc3)[C@H](c3ccccc3)N2[C@H](c2ccccc2OCCO)[C@@]12C(=O)N(C(=O)OCCOC)c1ccc(C#CC3(O)CCCCCC3)cc12`, the composite z-score stood at 0.859.
Next, `CCCNC(=O)[C@@H]1c2ccccc2C(=O)N(Cc2ccc(OC(F)(F)F)cc2)[C@H]1c1ccc(CO)cc1`: 0.102; `CCCNC(=O)[C@@]1(C)c2ccccc2C(=O)N(c2ccc(C)cn2)[C@H]1c1ccc(CO)cc1`: -0.163; `COc1cc2c(cc1O)C(c1ccc(CN3CCCC3)cc1)N(Cc1cc3c(cc1Br)OCO3)CC2` (stereo not given): 0.132.
